From PubChem BioAssay (NCI)
This is part of a sample that, as a whole, favours compounds with a hit. Of some 79,000 tested, about 15% had one in any assay. Unmarked numbers belong to inactive results. The source made the active and inactive calls. Cut-off read from the data, not from the text of the source: active = growth inhibition above about 70%; inactive = the rest.

Legend:
[1] = NCI Yeast Anticancer Drug Screen. Data for the rad50 strain (AID 155);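 note: 0% = growth of vehicle-only cultures of the same strain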; conditions: S. cerevisiae rad50 strain growth inhibition, stronger effect = higher value
Method in brief: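 Relative growth inhibition (compound vs vehicle) was measured in yeast with a defined repair-gene alteration.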

[2] = NCI Yeast Anticancer Drug Screen. Data for the mec2-1 strain (AID 157); conditions: S. cerevisiae mec2-1 strain, stronger effect = higher value
Method in brief: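 Each compound was tested on mec2-1 yeast, a strain altered in DNA damage repair or cell cycle control. Growth inhibition is reported relative to vehicle.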

[3] = NCI Yeast Anticancer Drug Screen. Data for the sgs1 mgt1 strain (AID 161);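 note: 0% = growth of cultures given vehicle only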; conditions: S. cerevisiae sgs1 mgt1 strain, stronger effect = higher value
Method in brief: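 Genetically altered yeast, compound exposure, growth inhibition relative to vehicle.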

[4] = NCI Yeast Anticancer Drug Screen. Data for the cln2 rad14 strain (AID 165);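 note: 0% = growth equal to vehicle treated cultures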; conditions: S. cerevisiae cln2 rad14 strain, stronger effect = higher value
Method in brief: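 Test compounds were added to cln2 rad14 yeast cultures; inhibition of growth was then determined by comparison with vehicle treatment.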

[5] = NCI Yeast Anticancer Drug Screen. Data for the bub3 strain (AID 167); conditions: S. cerevisiae bub3 mutant strain, stronger effect = higher value
Method in brief: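 Screening used yeast with an engineered genetic alteration affecting cell cycle control. Compound-exposed cultures were compared with vehicle cultures, and reduced growth was taken as inhibition.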

[6] = NCI Yeast Anticancer Drug Screen. Data for the mlh1 rad18 strain (AID 175); conditions: S. cerevisiae mlh1 rad18 strain growth inhibition, stronger effect = higher value
Method in brief: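 Inhibition values reflect reduced growth of mutant yeast versus vehicle-treated controls following compound exposure; the mutations affect DNA damage repair.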

[7] = at 5.0 µM (retest, dose inferred, filed as 0.5)
[8] = at 50.0 µM (retest, dose inferred, filed as 5.0)

Row | SMILES | growth inhibition [1, 7] | growth inhibition [1, 8] | growth inhibition ([1]; at 50.0 µM) | growth inhibition [2, 7] | growth inhibition [2, 8] | growth inhibition ([2]; at 50.0 µM) | growth inhibition [3, 7] | growth inhibition [3, 8] | growth inhibition ([3]; at 50.0 µM) | growth inhibition [4, 7] | growth inhibition [4, 8] | growth inhibition ([4]; at 50.0 µM) | growth inhibition [5, 7] | growth inhibition [5, 8] | growth inhibition ([5]; at 50.0 µM) | growth inhibition [6, 7] | growth inhibition [6, 8] | growth inhibition ([6]; at 50.0 µM)
1 | CCCc1nc2c(nc1C)C(=O)C=CC2=O | -101% | 96% (active) | 96.5% (active) | -37% | 99% (active) | 97.5% (active) | -46% | 95% (active) | 81.6% (active) | -44% | 97% (active) | 86.5% (active) | -53% | 96% (active) | 97.1% (active) | -80% | 96% (active) | 98.3% (active)
2 | Cn1c(=S)c2[nH]c(SCCN3CCCCC3)nc2n(C)c1=O | 40% | 54% | 97.2% (active) | 28% | 46% | 99.3% (active) | 20% | 69% | 99.2% (active) | 28% | 28% | 54.5% | 37% | 57% | 97.8% (active) | 22% | 55% | 98.5% (active)
3 | Nc1ccccc1Nc1c([N+](=O)[O-])cc(C(F)(F)F)cc1[N+](=O)[O-] | 53% | 78% (active) | 89.2% (active) | 41% | 55% | 92.3% (active) | 48% | 69% | 92.7% (active) | 42% | 55% | 85.5% (active) | 46% | 61% | 91.4% (active) | 51% | 76% (active) | 90.5% (active)
4 | CCCCNc1ncc(OCC)c(NCCCC)n1 | 1% | -1% | 73.5% (active) | 4% | -44% | 88.9% (active) | 0% | 4% | 92.5% (active) | -2% | 4% | 42.6% | 39% | 23% | 94.9% (active) | 0% | 1% | 77.7% (active)
5 | CCOC(=O)Nc1c(F)cc(F)cc1F | 0% | 0% | 8.65% | -32% | 1% | 5.6% | 1% | -1% | -7.55% | -2% | -4% | 45.2% | -5% | -2% | 4.25% | 2% | 0% | -0.05%
6 | Fc1ccc(NC(=S)SCc2ccccc2)cc1 | 4% | 16% | 68.3% | -2% | 18% | 53.6% | 2% | 19% | 76.8% (active) | -7% | 1% | 28.9% | -4% | 34% | 45.5% | 0% | 15% | 78.2% (active)
7 | CC12CCC(=O)C=C1CCC1C2CCC2(C)C(C(=O)Cn3cnc4c(=S)nc[nH]c43)CCC12 (stereo not given) | 11% | 25% | 32.2% | 5% | -6% | 24.6% | -2% | 23% | 37.5% | -26% | 19% | 14.8% | 0% | 16% | -4.65% | -2% | 22% | -4.7%
8 | Cc1cc(SCC(=O)c2ccc(Cl)cc2)cc(C)[o+]1 | -3% | 90% (active) | 95.8% (active) | -1% | 90% (active) | 95.5% (active) | -2% | 93% (active) | 96.4% (active) | -13% | 73% (active) | 88.7% (active) | -2% | 87% (active) | 96.3% (active) | -9% | 78% (active) | 92.3% (active)
9 | Brc1ccc(C2c3ccccc3-c3ccccc32)cc1 | 21% | 97% (active) | 94.5% (active) | 16% | 97% (active) | 94.7% (active) | 15% | 95% (active) | 96.6% (active) | 0% | 97% (active) | 94% (active) | 2% | 98% (active) | 95.8% (active) | -4% | 97% (active) | 94.8% (active)
10 | COc1c([N+](=O)[O-])cc(-c2ccccc2)cc1[N+](=O)[O-] | -4% | 89% (active) | 69.9% | 10% | 98% (active) | 65.3% | 14% | 93% (active) | 77.8% (active) | -2% | 58% | 67.5% | 5% | 63% | 74.2% (active) | 26% | 96% (active) | 83.2% (active)
